Test results: the supplement of paper PMC10849652
About 8,800 targets were measured; listed, in parts, are those with a hit and a random draw of the rest. About 0.5% of all pairs of compound and target were hits. A number with no mark means an inactive call.

Columns and labels:
Experiment in all cases: log2 fold change, soluble protein after heating vs DMSO (PISA); higher = thermal stabilisation; K562 lysate, 10 uM; active = over 0.2 and 3.5 SD of the protein, either way, in both replicates (recomputed)
alvocidib = compound: CN1CC[C@H](c2c(O)cc(O)c3c(=O)cc(-c4ccccc4Cl)oc23)[C@H](O)C1 [alvocidib]
In short: (§1)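 Thermal stability, expressed as log-two fold change relative to solvent controls, is given from duplicates. Crude K562 extract in PBS pH 7.4 with 1 mM MgCl2, at 1 mg/mL protein, was treated with 10 μM compound for 30 min and heated in aliquots for 3 min across 48°C-58°C. After pooling, adjustment to 0.5% NP-40 at 4°C and centrifugation at 21,000xg for 90 min, supernatant protein was measured by TMTpro 16plex LC-MS/MS with channel sums equalised.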

Tubastatin A = compound: CN1CCc2c(c3ccccc3n2Cc2ccc(C(=O)NO)cc2)C1 [Tubastatin A]
In short: as §1

[1] = compound: CNC(=O)C1=CC=CC=C1NC2=NC(=NC=C2Cl)NC3=C(C=C(C=C3)N4CCOCC4)OC
In short: as §1

defactinib = compound: CNC(=O)c1ccc(Nc2ncc(C(F)(F)F)c(NCc3nccnc3N(C)S(C)(=O)=O)n2)cc1 [defactinib]
In short: as §1

[2] = compound: CNc1nc(-c2ccc3c(N)n[nH]c3c2)cc(N2C[C@@H](C(=O)NC3CCCCC3)CC[C@H]2C)n1
In short: as §1

encorafenib = compound: COC(=O)N[C@@H](C)CNc1nccc(-c2cn(C(C)C)nc2-c2cc(Cl)cc(NS(C)(=O)=O)c2F)n1 [encorafenib]
In short: as §1

[3] = compound: COC(=O)[C@H](CCSC)NC(=O)C1=C(C=C(C=C1)NC[C@H](CS)N)C2=CC=CC=C2
In short: as §1

alisertib = compound: COc1cc(Nc2ncc3c(n2)-c2ccc(Cl)cc2C(c2c(F)cccc2OC)=NC3)ccc1C(=O)O [alisertib]
In short: as §1

[4] = compound: COc1cc2nc(-c3cc(F)ccc3O)nc(N[C@@H]3CNC[C@H]3C(C)(C)O)c2cc1OC
In short: as §1

lapatinib = compound: CS(=O)(=O)CCNCc1ccc(-c2ccc3ncnc(Nc4ccc(OCc5cccc(F)c5)c(Cl)c4)c3c2)o1 [lapatinib]
In short: as §1

pictilisib = compound: CS(=O)(=O)N1CCN(Cc2cc3nc(-c4cccc5[nH]ncc45)nc(N4CCOCC4)c3s2)CC1 [pictilisib]
In short: as §1

crizotinib = compound: C[C@@H](Oc1cc(-c2cnn(C3CCNCC3)c2)cnc1N)c1c(Cl)ccc(F)c1Cl [crizotinib]
In short: as §1

[5] = compound: C[C@H](C1=CC=C(C=C1)C(=O)NC2=C3C=CNC3=NC=C2)N
In short: as §1

duvelisib = compound: C[C@H](Nc1ncnc2nc[nH]c12)c1cc2cccc(Cl)c2c(=O)n1-c1ccccc1 [duvelisib]
In short: as §1

gandotinib = compound: Cc1cc(Nc2cc(CN3CCOCC3)c3nc(C)c(Cc4ccc(Cl)cc4F)n3n2)n[nH]1 [gandotinib]
In short: as §1

tozasertib = compound: Cc1cc(Nc2cc(N3CCN(C)CC3)nc(Sc3ccc(NC(=O)C4CC4)cc3)n2)n[nH]1 [tozasertib]
In short: as §1

doramapimod = compound: Cc1ccc(-n2nc(C(C)(C)C)cc2NC(=O)Nc2ccc(OCCN3CCOCC3)c3ccccc23)cc1 [doramapimod]
In short: as §1

bafetinib = compound: Cc1ccc(NC(=O)c2ccc(CN3CC[C@H](N(C)C)C3)c(C(F)(F)F)c2)cc1Nc1nccc(-c2cncnc2)n1 [bafetinib]
In short: as §1

[6] = compound: Cc1cccc(CC(=O)N2CCc3c2ccc(-c2cn(C)c4ncnc(N)c24)c3F)n1
In short: as §1

gefitinib = compound: COc1cc2ncnc(Nc3ccc(F)c(Cl)c3)c2cc1OCCCN1CCOCC1 [gefitinib]
In short: as §1

Sequence of UniProt O00764 (O00764 whole entry, looked up): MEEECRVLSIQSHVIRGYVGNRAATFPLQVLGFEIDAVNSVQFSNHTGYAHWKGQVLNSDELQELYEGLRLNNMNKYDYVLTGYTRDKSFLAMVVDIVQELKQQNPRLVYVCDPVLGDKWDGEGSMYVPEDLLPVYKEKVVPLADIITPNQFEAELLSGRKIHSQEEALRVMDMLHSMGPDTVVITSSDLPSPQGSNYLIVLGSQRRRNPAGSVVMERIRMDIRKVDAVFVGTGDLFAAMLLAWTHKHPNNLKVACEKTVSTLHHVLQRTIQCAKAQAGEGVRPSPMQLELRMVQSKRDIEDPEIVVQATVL
Sequence of UniProt Q969Q6 (Q969Q6 whole entry, looked up): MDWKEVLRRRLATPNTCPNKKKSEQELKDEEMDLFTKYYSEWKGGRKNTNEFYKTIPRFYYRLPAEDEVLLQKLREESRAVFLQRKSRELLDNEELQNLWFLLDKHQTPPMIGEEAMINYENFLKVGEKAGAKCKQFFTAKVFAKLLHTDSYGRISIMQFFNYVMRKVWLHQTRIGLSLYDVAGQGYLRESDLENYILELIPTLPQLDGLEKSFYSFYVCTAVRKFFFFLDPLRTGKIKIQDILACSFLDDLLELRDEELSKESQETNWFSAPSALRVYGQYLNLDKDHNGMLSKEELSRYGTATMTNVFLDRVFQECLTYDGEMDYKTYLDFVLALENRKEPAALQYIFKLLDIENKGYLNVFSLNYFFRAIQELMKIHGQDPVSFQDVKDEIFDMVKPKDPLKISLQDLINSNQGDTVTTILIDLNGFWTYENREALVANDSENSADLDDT
Sequence of UniProt Q9Y5K3 (Q9Y5K3 whole entry, looked up): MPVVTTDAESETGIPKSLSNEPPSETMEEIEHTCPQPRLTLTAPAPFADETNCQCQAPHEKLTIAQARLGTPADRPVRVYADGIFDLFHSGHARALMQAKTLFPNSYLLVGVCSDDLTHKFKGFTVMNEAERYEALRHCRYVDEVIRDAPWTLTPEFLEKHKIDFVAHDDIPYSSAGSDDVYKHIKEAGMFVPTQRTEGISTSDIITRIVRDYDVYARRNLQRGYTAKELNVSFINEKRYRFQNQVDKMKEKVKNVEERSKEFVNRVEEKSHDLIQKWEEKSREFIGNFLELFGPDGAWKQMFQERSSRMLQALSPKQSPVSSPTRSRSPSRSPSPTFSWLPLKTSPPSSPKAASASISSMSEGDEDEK
Sequence of UniProt Q96CD2 (Q96CD2 whole entry, looked up): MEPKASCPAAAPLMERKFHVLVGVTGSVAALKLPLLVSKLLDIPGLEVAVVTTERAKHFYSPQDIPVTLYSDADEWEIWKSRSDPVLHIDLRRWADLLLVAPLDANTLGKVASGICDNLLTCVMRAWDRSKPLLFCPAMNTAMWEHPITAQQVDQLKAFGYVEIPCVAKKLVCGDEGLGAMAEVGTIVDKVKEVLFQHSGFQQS
Sequence of UniProt P28328 (P28328 whole entry, looked up): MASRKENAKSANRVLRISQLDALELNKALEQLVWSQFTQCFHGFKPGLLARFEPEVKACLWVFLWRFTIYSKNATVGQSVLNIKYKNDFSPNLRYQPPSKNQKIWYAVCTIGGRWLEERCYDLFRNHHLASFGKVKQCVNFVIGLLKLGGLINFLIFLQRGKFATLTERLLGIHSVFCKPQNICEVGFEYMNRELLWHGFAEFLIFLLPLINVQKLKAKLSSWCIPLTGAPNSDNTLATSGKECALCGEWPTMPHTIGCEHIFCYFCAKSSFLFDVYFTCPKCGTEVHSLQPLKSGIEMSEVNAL
Sequence of UniProt Q9HBH1 (Q9HBH1 whole entry, looked up): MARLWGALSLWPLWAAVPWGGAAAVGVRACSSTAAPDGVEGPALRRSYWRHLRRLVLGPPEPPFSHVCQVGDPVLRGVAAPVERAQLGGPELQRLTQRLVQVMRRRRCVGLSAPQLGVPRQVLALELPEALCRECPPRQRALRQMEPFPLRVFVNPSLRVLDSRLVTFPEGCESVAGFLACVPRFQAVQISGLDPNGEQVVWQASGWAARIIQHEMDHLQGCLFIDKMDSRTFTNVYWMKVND
Sequence of UniProt Q16875 (Q16875 whole entry, looked up): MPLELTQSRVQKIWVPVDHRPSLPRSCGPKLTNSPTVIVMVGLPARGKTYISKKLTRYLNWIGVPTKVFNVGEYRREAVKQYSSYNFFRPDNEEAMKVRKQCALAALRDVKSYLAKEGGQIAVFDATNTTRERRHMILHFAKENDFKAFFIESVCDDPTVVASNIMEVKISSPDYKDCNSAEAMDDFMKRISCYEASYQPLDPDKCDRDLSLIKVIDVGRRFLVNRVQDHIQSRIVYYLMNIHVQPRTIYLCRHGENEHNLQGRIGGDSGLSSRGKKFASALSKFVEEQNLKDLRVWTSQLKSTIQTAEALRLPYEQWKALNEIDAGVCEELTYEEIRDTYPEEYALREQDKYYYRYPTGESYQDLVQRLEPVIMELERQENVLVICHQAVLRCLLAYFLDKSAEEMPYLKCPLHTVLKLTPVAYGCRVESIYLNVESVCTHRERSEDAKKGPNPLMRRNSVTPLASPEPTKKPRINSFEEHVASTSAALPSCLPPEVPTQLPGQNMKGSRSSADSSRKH
Sequence of UniProt Q8N4L2 (Q8N4L2 whole entry, looked up): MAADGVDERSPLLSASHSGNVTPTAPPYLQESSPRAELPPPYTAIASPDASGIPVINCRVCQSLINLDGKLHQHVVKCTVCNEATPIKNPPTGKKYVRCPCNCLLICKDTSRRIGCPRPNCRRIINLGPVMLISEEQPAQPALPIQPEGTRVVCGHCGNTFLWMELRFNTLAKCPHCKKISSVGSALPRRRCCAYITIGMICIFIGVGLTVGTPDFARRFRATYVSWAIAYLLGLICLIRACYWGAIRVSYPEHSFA
Sequence of UniProt P54277 (P54277 whole entry, looked up): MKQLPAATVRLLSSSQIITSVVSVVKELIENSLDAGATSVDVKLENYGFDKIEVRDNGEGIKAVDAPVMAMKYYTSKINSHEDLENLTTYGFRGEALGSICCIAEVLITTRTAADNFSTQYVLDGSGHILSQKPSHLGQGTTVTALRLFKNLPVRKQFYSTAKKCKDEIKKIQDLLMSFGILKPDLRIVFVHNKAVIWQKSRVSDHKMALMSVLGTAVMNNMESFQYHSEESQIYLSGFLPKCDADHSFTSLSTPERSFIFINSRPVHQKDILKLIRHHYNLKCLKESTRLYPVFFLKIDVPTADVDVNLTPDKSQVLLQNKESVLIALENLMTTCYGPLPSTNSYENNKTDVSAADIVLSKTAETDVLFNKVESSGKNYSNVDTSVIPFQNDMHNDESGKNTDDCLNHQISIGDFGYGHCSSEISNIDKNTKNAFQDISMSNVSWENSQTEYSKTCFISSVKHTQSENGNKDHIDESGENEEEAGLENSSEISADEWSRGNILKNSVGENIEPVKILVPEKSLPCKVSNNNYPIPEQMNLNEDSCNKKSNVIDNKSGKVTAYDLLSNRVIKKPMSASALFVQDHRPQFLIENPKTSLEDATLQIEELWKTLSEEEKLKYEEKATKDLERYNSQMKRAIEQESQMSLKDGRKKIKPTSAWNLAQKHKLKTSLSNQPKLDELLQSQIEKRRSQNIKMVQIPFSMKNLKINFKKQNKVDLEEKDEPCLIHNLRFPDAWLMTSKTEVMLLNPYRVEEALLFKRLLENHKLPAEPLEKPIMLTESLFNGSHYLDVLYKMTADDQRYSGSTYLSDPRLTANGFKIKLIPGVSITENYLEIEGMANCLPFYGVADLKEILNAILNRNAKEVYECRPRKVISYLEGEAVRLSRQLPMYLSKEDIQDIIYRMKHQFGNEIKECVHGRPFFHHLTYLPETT
Sequence of UniProt Q8WUM4 (Q8WUM4 whole entry, looked up): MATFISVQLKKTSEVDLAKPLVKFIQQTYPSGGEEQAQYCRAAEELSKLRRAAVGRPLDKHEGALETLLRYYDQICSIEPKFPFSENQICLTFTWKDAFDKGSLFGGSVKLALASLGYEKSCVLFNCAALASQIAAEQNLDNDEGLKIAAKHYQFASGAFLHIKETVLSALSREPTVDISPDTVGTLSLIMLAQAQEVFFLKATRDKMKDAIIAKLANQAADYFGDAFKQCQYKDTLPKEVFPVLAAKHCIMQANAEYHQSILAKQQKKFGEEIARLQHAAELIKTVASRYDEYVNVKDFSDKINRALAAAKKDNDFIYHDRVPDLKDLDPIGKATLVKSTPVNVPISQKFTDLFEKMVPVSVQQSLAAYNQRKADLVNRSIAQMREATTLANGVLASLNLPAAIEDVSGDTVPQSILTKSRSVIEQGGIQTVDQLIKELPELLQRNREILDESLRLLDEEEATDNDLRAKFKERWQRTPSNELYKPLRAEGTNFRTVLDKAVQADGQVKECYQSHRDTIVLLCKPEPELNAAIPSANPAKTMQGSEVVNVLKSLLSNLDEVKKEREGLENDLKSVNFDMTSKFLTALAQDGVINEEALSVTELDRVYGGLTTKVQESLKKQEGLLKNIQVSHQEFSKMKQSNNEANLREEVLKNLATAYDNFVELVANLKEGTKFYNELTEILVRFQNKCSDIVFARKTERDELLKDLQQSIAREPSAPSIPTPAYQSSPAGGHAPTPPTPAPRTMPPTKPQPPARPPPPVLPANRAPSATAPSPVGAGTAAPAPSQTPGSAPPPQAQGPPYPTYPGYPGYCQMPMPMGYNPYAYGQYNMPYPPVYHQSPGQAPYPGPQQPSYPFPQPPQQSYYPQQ
Sequence of UniProt Q15004 (Q15004 whole entry, looked up): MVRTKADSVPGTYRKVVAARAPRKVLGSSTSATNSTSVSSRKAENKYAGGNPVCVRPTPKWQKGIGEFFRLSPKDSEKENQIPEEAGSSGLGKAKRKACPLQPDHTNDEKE

Row | Target | log2 fold change (alvocidib) | log2 fold change (Tubastatin A) | log2 fold change [1] | log2 fold change (defactinib) | log2 fold change [2] | log2 fold change (encorafenib) | log2 fold change [3] | log2 fold change (alisertib) | log2 fold change [4] | log2 fold change (lapatinib) | log2 fold change (pictilisib) | log2 fold change (crizotinib) | log2 fold change [5] | log2 fold change (duvelisib) | log2 fold change (gandotinib) | log2 fold change (tozasertib) | log2 fold change (doramapimod) | log2 fold change (bafetinib) | log2 fold change [6] | log2 fold change (gefitinib)
1 | PRKDC (UniProt P78527) | -0.06 | -0.114 | -0.002 | 0.033 | -0.03 | -0.022 | -0.035 | 0.012 | -0.003 | -0.032 | 0.155 | -0.026 | -0.088 | 0.298 | 0.132 | -0.03 | -0.038 | -0.146 | -0.074 | 
2 | PDCD6IP isoform 2 (UniProt Q8WUM4) | 0.033 | -0.088 | -0.005 | -0.022 | -0.02 | -0.01 | 0.188 | 0.014 | 0.003 | 0 | -0.015 | -0.015 | 0.071 | -0.009 | -0.09 | 0.024 | -0.008 | -0.006 | -0.019 | -0.003
3 | PTPN1 (UniProt P18031) | -0.002 | -0.048 | 0.018 | 0.015 | -0.033 | -0.003 | 0.014 | 0.005 | 0.047 | -0.022 | -0.022 | -0.031 | -0.042 | -0.007 | -0.055 | 0.069 | 0.059 | -0.029 | 0.062 | 0.014
4 | PCYT1B (UniProt Q9Y5K3) | -0.007 | -0.023 | 0.033 | 0.01 | 0.086 | 0.047 | -0.025 | 0.033 | -0.02 | 0.008 | 0.004 | 0.025 | -0.044 | -0.007 | 0.193 | 0.008 | -0.003 | -0.127 | 0.239 (active) | 0.033
5 | PDXK (UniProt O00764) | -0.031 | -0.005 | 0.027 | 0.047 | 0.06 | -0.032 | -0.012 | -0.038 | 0.016 | -0.026 | 0.014 | 0.004 | -0.134 | 0.041 | 0.109 | -0.014 | -0.072 | 0.046 | 0.083 | -0.022
6 | PPP2R5B (UniProt Q15173) | 0.069 | -0.012 | -0.03 | -0.091 | -0.056 | -0.017 | 0.288 (active) |  | 0.046 | -0.089 | -0.064 | 0.075 | -0.017 | 0.021 | -0.168 | 0.04 | 0.005 | 0.054 | -0.036 | 
7 | PRKACB isoform 2 (UniProt P22694) | 0.006 | 0.003 | 0.011 | 0.117 | 0.118 | -0.018 | -0.05 | 0 | 0.51 (active) | -0.063 | -0.042 | -0.018 | 0.141 | 0.024 | -0.071 | -0.001 | -0.023 | -0.04 | -0.131 | 0.006
8 | PITRM1 isoform 2 (UniProt Q5JRX3) | 0.016 | 0.04 | 0.023 | 0.008 | -0.029 | -0.012 | 0.228 (active) | -0.016 | -0.016 | -0.001 | -0.025 | 0.053 | 0.04 | 0.029 | 0.013 | 0.006 | -0.024 | -0.023 | -0.062 | 0.044
9 | PPCDC (UniProt Q96CD2) | -0.08 | 0.034 | -0.053 | -0.037 | -0.054 | -0.082 | -0.027 | -0.051 | 0.032 | -0.023 | -0.176 | 0 | -0.342 (active) | 0.062 | 0.152 | 0 | 0.024 | 0.034 | 0.19 | 0.028
10 | PDF (UniProt Q9HBH1) | 0.01 | -0.065 | 0.083 | 0.059 | 0.011 | 0.028 | -0.293 (active) | 0.048 | -0.181 | 0.027 | -0.016 | -0.067 | 0.018 | -0.076 | -0.019 | 0.029 | 0.027 | -0.162 | 0.025 | -0.064
11 | PEX2 (UniProt P28328) | -0.041 | -0.104 | 0.172 | 0.181 | 0.118 |  |  | 0.115 | 0.116 | -0.081 | 0.035 | -0.041 | -0.04 | -0.031 | 0.096 |  | -0.151 | -0.218 | 0.149 | -0.372
12 | PCLAF (UniProt Q15004) | -0.005 | 0.041 | 0.017 | 0.014 | 0.056 | 0.005 | -0.077 | -0.097 |  |  | 0.015 | 0.024 | -0.079 | 0.037 | 0.108 | -0.029 | 0.009 | -0.01 | 0.05 | 0.001
13 | PLA2G4B isoform 6 (UniProt P0C869) | -0.035 | 0.054 | -0.032 | 0.024 | 0.051 | 0.09 | 0.177 | -0.009 | 0.073 | -0.001 | -0.032 | -0.49 | -0.015 | -0.038 | 0.069 | -0.009 | 0 | -0.133 | 0.086 | 0.115
14 | PIP4P2 (UniProt Q8N4L2) | -0.03 | 0.038 | -0.021 | -0.009 | 0.062 | 0 | -0.12 | 0.006 | 0.052 | 0.021 | -0.019 | 0.021 | 0.053 | 0.027 | -0.021 | 0.061 | 0.033 | -0.09 | -0.009 | 0.111
15 | PFKFB3 isoform 4 (UniProt Q16875) | -0.012 | -0.05 | 0.058 | -0.006 | 0.012 | 0.041 | -0.137 | -0.01 | 0 | -0.228 | -0.057 | -0.021 | 0.004 | -0.009 | -0.006 | -0.003 | 0.007 | -0.03 | 0.007 | -0.01
16 | PPP2R3C (UniProt Q969Q6) | -0.018 | -0.145 | -0.046 | 0.072 | 0.081 | 0.105 | 0.013 | 0.069 | -0.23 | 0.048 | -0.029 |  | -0.1 | 0.028 | -0.097 | 0.036 |  | 0.022 | 0.023 | 0.105
17 | PMS1 (UniProt P54277) | -0.038 | -0.046 | -0.008 | 0 | -0.039 | 0.046 | 0.022 | -0.01 |  |  | -0.028 | -0.004 | 0.018 | 0.018 | -0.063 | -0.053 | -0.03 | -0.064 | -0.013 | 0.049
